Results: PubChem BioAssay AID1851 (National Center for Advancing Translational Sciences (NCATS), 2009)
Hit rate of the full screen: of about 16,000 compounds, about 4,000 (25%) were called active. About 26% were inconclusive and are not listed. Calls come from the whole dose curve; as a rule, active = well fitted curve in the direction sought with a large enough effect; inconclusive = small, poorly fitted or top-dose-only effect, or effect the other way; inactive = no such curve, though single readings can be large or run the other way. These entries were drawn from the full list.

What follows are molecules tested against Cytochrome P450 2C9 (Homo sapiens) (UniProt P11712) (assay: Cytochrome panel assay with activity outcomes). Conditions: recombinant CYP, pro-luciferin dealkylation, luminescence, p450-cyp2c9; series mostly up to 57.1 µM; activity, negative = inhibition: at the top concentration.
% is set by controls: 0 for no effect and ±100 for the full control effect.

Cytochrome P450 2C9 (Homo sapiens), sequence (P11712 whole entry, looked up): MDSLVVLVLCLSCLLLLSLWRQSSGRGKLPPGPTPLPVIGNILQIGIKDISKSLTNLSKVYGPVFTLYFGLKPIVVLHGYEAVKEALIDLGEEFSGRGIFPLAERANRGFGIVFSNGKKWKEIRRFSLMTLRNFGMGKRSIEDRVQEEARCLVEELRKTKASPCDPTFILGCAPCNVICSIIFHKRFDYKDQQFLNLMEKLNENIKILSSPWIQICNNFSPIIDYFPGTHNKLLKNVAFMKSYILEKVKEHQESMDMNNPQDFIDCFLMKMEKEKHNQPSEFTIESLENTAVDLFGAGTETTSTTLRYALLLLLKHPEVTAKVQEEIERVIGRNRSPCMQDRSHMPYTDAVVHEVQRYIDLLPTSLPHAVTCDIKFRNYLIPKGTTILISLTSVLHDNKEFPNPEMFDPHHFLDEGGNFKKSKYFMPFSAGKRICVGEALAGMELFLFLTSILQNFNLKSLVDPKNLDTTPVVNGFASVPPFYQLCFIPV

activity, negative = inhibition, inactive:
O=C1CCCCCC1C1(O)C(=O)Nc2ccc(Br)cc21 (stereo unspecified) -11.1%, Nc1nc(N)nc(CCCc2nc(N)nc(N)n2)n1 9.16% [at 11.4 µM], CNc1ncncc1-c1ccccc1C(F)(F)F 4.51% [at 2.29 µM], CCOC(=O)c1c(O)[nH]c(=O)c(CC)c1C 4.97% [at 11.4 µM], CCc1ccc(NC(=O)C2CCN(S(=O)(=O)c3c(C)[nH]c(=O)[nH]c3=O)CC2)cc1 -27.8%, CC1(C)Cc2ccccc2C(NNC(=O)c2ccncc2)=N1 -14.2%, Cc1cc2c(c(=O)o1)[C@H](O)[C@H]1O[C@@H]1C2=O 10.8% [at 11.4 µM], CN[C@H](CC(=O)O)C(=O)O 11.3%, Cc1ccc(-c2ccc(CCC(=O)O)n2CC2CCCO2)cc1 (stereo unspecified) -16.3%, CNc1ccnc(-c2ccccc2C(F)(F)F)n1 1.23% [at 2.29 µM], CC1(C)OC[C@@H]2O[C@H](n3cnc4c(N)nc(Cl)nc43)[C@@H](OS(C)(=O)=O)[C@@H]2O1 2.13% [at 11.4 µM], Cc1cccc(Cn2ncc(Cl)c(Cl)c2=O)c1 -21.4%, N[C@H](C(=O)O)C1[C@H](C(=O)O)[C@H]1C(=O)O (stereo partly specified) -16.8%, N#Cc1cccc(-c2cncnc2NCc2cccnc2)c1 6.75% [at 2.29 µM], Cc1ccccc1-c1cc(N(C)C)ncn1 9.36% [at 2.29 µM], COCCn1c(=O)c(C)nc2cnc(N3CCNCC3)nc21 16.1%, C=CCNC(=O)CC(=O)N/N=C/c1cccc(Br)c1 -4.91%, NC(=O)c1ncn([C@@H]2O[C@@H](CO)[C@@H](O)[C@H]2O)c1O -6.99%, CN1CCN(C2CC(=O)N(Cc3ccc(N4CCCC4=O)cc3)C2=O)CC1 (stereo unspecified) -21.9%, CCc1cc2c(nc1CC)CCN(CC/C(C)=N/O[C@@H]1O[C@H](COC(C)=O)[C@H](OC(C)=O)[C@H](OC(C)=O)[C@H]1OC(C)=O)C2 1.56% [at 11.4 µM], C[N+](C)(C)c1ncnc2c1ncn2[C@@H]1CCCCO1 8.84% [at 11.4 µM], Cn1cccc1C(=O)N1CCC2(CC1)CCN(c1ccc(-c3ccccc3)cc1)CC2 -18.2%, O=C(CN1C(=O)NC2(CCCC2)C1=O)NCCC1=CCCCC1 -10.1%, O=C1c2c(O)cc(O)cc2O[C@@H](c2ccc(O)c(O)c2)[C@H]1O -23.7%, C[C@]1(c2ccccc2)OC(C(=O)O)=CC1=O 8.89%, COc1ccccc1CNC(=O)C/C(C)=N/NC(=O)Cc1ccccc1 13.2%, CCNC(=O)COC(=O)c1cc(=O)[nH]c2ccccc12 67.2%, NC(N)=NC[C@@H]1CCCCCCN1 3.41% [at 11.4 µM], CCCCCCCNS(=O)(=O)c1cccc2c(Cl)cccc12 -21.1%, C[C@@H](c1ccccc1)N1C(=O)[C@H]2[C@H]3[C@H](O)[C@H](O)C/C(=N/OC[C@@H](O)COCc4ccco4)[C@@H]3CC[C@@H]2C1=O 2.8% [at 11.4 µM], CC(C)NC(=O)N1CC2(CCN(C(=O)c3cc(C(F)(F)F)cc(C(F)(F)F)c3)CC2)C1 -19.4%, CCNC(=O)C/C(C)=N/NC(=O)C12CC3CC(CC(C3)C1)C2 0.134%, O=C(COc1ccc(Br)cc1)Nc1ccc([N+](=O)[O-])cn1 -16.4%, O=c1onc2n1-c1cc(Br)ccc1OC2 -8.5%, Cc1ccccc1C(=O)NNC(=O)c1ccoc1C 25%, O=c1[nH]c(SCc2ccccc2[N+](=O)[O-])nc2nc[nH]c12 11.4% [at 11.4 µM], O=C1c2ccccc2C(=O)c2c(NC3CCCCC3)ccc(Nc3ccc(S(=O)(=O)O)cc3)c21 -7.2% [at 11.4 µM], O=C(c1ccc2c(c1)OCCO2)C1CCN(S(=O)(=O)c2ccccc2F)CC1 -25.3%, NC(N)=N[C@H](CCC(=O)O)C(=O)O 18.9%, O=C(c1ccncc1)N1CCC[C@@]2(CCN(Cc3ccccc3)C2)C1 -19%, O=C(N/N=C/c1ccc(Cl)cc1Cl)Nc1ccccc1 -15.9%, Cc1ccccc1S(=O)(=O)O[C@@H]1NS(=O)(=O)c2ccccc21 20.8% [at 11.4 µM], CN(C)C(=O)c1ccc(-c2ccc3ncnc(N4CCOCC4)c3c2)cc1 20.2% [at 2.29 µM], COc1ccc2[nH]cc(CCNc3ccnc(-c4ccc(N(C)C)cc4)n3)c2c1 -7.16% [at 2.29 µM], CC1(C)CC(=O)C(CCC(=O)c2ccccc2)C(C)(C)N1 (stereo unspecified) -16.3%, CCN1C(=O)[C@H]2[C@H]3[C@H](O)[C@H](O)C/C(=N/O[C@@H]4O[C@H](COC(C)=O)[C@@H](OC(C)=O)[C@H](OC(C)=O)[C@H]4OC(C)=O)[C@@H]3CC[C@@H]2C1=O -1.58% [at 11.4 µM], C[N+](C)(C)CC[N+]1(C)Cc2c(Cl)c(Cl)c(Cl)c(Cl)c2C1 -8.79%, C/C(=N\NC(=O)COc1ccc([N+](=O)[O-])cc1)C(C)(C)C -13.3%, CO[C@@H]1COC(=O)C/C=C\[C@@H](C)[C@H](OC)COC(=O)[C@@H](C)COC(=O)C/C=C\[C@H]1C 11.9% [at 11.4 µM], CCOc1cc(CNCCCN2CCOCC2)cc(Br)c1OCC(=O)Nc1cccc(C(F)(F)F)c1 -9.88%, CCOC(=O)CSc1n[nH]c(NC(=O)c2ccccc2)n1 -20.3%, O=C(O)CNCCc1ccccc1 12.3% [at 11.4 µM], O=S(=O)(O)c1ccc(-c2nnc(-c3ccccn3)nc2-c2ccc(S(=O)(=O)O)o2)o1 -9.22% [at 11.4 µM], CCC(C)NC(=O)Cn1cnc2sc(C)cc2c1=O (stereo unspecified) -1.84%, CCOC(=O)CCCNC(=O)CCCNC(=O)C(c1ccccc1)c1ccccc1 -21.3%, COc1cccc(Nc2ncc3nc(-c4ccccc4)c(=O)n(Cc4cccs4)c3n2)c1 -2.75%, C=CCNCCOCCOc1ccc(C)cc1[N+](=O)[O-] -25.4%, O=C(O)C1CCN(c2ncccn2)CC1 -6.56%, NC(=NC1C2CC3CC(C2)CC1C3)Nc1ccc(I)cc1 (stereo unspecified) 15.5%, C[C@@H](C(=O)O)c1ccc(C[C@@H]2CCCC2=O)cc1 -13.5%, C=CCNC(=O)c1ccc(-c2nc(-c3ccc(Cl)c(Cl)c3)cs2)cc1 -18.2%, c1cncc(CNCc2cccnc2)c1 16% [at 11.4 µM]

AC50, active:
NNC(=O)CCc1ccc2ccc3ccccc3c2c1 1.58 µM, Cc1cc(SCC(=O)c2ccc(Br)cc2)cc(C)[o+]1 2.51 µM, CCOc1ccc(OCCOc2ncnc3ccccc23)cc1 17.8 µM, O=C(Nc1cccnc1)c1ccc(COc2cc(Cl)ccc2Cl)o1 14.1 µM, CCOc1ccc(-n2c(SCC(=O)Nc3ccc4c(c3)OCCO4)nc3c(c2=O)SCC3)cc1 2.82 µM, CCCc1cc2c(n1Cc1ccc(OC)cc1)C(C)C1CN(C(=O)c3ccccc3)C(C)(C(=O)OC)C21 (stereo unspecified) 12.6 µM, COc1ccc(CCn2c(C)cc(C(=O)CSc3nc(N)cc(=O)[nH]3)c2C)cc1 8.91 µM, O=S(=O)(N/N=C\C=C\c1ccccc1)c1ccc(Br)cc1 0.501 µM, CNC(=O)c1nnn(Cc2ccccc2)c1NC(=O)C(F)(F)F 12.6 µM, Cc1cccc(N(CC(=O)NCCSCc2ccco2)S(=O)(=O)c2ccccc2)c1 4.47 µM, Cc1ccc(C(=O)NNC(=S)NC(=O)c2ccc(Cl)cc2)cc1 2 µM, Oc1ccc2ccccc2c1Cc1c(O)ccc2ccccc12 2 µM, Cc1cc([N+](=O)[O-])ccc1NCc1ccccc1 3.55 µM, CCCC[C@@H]1C[C@H]1C(NC(=O)c1ccccc1)c1ccccc1 (stereo partly specified) 7.94 µM, CC(=O)Nc1ccc(NC(=O)CSc2nnc(-c3ccccc3)n2Cc2ccc3c(c2)OCO3)cc1 11.2 µM, CCCCOC(=O)c1cc2c(cn1)[nH]c1ccccc12 7.94 µM, Cc1ccc(OCCOCCn2ccnc2)c(Br)c1 0.501 µM, Cc1cc(/C=N/n2cnnc2)c(C)n1-c1ccc(OCc2ccccc2F)cc1 4.47 µM, N#C/C(=C\c1ccc(O)c(O)c1)C(=O)OCCc1cccs1 15.8 µM, O=C(NCc1ccccc1Cl)c1ccc2c(=O)n(CCCN3CCCC3=O)c(=S)[nH]c2c1 8.91 µM, O=C(Nc1cccc(C(F)(F)F)c1)c1n[nH]c(Cn2cncn2)n1 4.47 µM, S=c1[nH]nc(CCc2ccccc2)n1Cc1ccccc1 7.94 µM, CCCCOc1ccc(C(=O)CCN2CCCCC2)cc1 2.51 µM, O=S1(=O)C=C(SCc2cccc(Cl)c2)Nc2ccccc21 1.58 µM, CCc1cccc2nc3c(c([Si](C)(C)C)c12)Cn1c-3cccc1=O 20 µM, Cc1ccc(CSc2nnc(-c3ccncc3)n2CC2CCCO2)cc1 (stereo unspecified) 15.8 µM, CSc1nc2c(c(=O)[nH]1)C(c1ccncc1)C(C(=O)OC(C)C)=C(C)N2 (stereo unspecified) 7.94 µM, CCc1ccc(N2CC(C(=O)N/N=C/c3cccc([N+](=O)[O-])c3)CC2=O)cc1 (stereo unspecified) 3.55 µM, CC1=C(C(=O)OCc2ccccc2)C(c2ccc(Cl)cc2)NC(=O)N1CCCCCC(=O)O (stereo unspecified) 12.6 µM, CC(C)[C@H](N)c1nnc(SCc2ccc(Cl)cc2)o1 1.78 µM, C#CCSc1nncn1C(=O)/C=C/c1ccccc1 3.98 µM

AC50, inactive:
Cc1ccc(C(=O)Nc2cc3c(oc2=O)CCCC3=O)cc1, COC(=O)N1CCC2(CCN(Cc3cc(C(F)(F)F)cc(C(F)(F)F)c3)CC2)CC1, CCCCOc1cc(C[C@@H]2CNC(=O)N2)ccc1OC
